The list is not random: actives were taken first. Their share in the collection is about 4.8%.
Mdm2 MdmX PPI – human Mdm2/MdmX binding inhibition; SaOS-2 split-luciferase Mdm2/MdmX complementation, luminescence; inhibition, % at 8 µM; O15151+Q00987; AID 485346; 330,000 compounds, 3% hits;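 active = inhibition of at least 50% at 8 µM in the primary screen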
Target sequence (O15151 whole entry, looked up): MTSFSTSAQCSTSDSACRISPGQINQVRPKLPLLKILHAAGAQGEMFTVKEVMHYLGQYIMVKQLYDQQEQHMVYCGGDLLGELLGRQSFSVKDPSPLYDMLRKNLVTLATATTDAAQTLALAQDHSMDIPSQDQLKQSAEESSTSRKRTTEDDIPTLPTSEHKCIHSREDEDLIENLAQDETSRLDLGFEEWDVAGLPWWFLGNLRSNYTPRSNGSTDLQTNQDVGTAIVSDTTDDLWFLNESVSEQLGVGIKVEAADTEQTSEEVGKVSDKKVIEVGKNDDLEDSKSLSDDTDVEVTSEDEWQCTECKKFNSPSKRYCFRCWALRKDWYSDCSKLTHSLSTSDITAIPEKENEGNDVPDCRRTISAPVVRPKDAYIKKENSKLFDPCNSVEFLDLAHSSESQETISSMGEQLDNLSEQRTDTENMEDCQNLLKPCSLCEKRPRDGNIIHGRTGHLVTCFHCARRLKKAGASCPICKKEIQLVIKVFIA
Target sequence (Q00987 whole entry, looked up): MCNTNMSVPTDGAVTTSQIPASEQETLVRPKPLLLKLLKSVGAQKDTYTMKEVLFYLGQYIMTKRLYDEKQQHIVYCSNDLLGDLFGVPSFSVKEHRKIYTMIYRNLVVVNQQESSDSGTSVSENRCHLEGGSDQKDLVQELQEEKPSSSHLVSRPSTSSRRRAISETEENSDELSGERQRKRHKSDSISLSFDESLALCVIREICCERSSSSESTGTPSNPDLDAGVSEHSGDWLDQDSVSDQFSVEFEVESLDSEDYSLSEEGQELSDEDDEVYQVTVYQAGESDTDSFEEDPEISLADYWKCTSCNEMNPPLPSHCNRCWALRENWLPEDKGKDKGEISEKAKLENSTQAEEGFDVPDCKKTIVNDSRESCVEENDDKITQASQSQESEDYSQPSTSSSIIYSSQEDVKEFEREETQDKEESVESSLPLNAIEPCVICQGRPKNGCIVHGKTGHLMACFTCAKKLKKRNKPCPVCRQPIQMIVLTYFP
Beta cell apopt – beta cell apoptosis inhibition; INS-1E cytokine-induced death, ATP luminescence, 48 h; percent of positive-control rescue, neutral wells zero; protection from apoptosis, % (test concentration not listed); 300,000 compounds, 0.8% hits;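 active = Every replicate reaches about 75%, or at least half do and their mean reaches it too, limit read from the data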;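 also: 0% = cytokine-treated negative control wells and 100% = positive control rescue; higher means more ATP so stronger rescue from cytokine killing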
CSC inhib – blocks cancer stem cells. 300,000 compounds, 1.1% hits. cancer stem cell-like cells viability, luminescence. inhibition, % at 7.5 µM; in the data active = inhibition above about 75%; tested in HMLE shEcad cells
MPTP block – blocks calcium-induced mitochondrial swelling; isolated mouse mitochondria, Ca2+ swelling absorbance, 30 min; inhibition, % at 10 µM; 360,000 compounds, 1.4% hits; AID 602449;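 active = inhibition of 50% or more, scaled per plate between neutral and stimulator controls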;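 also: 0% = DMSO wells given calcium and 100% = 1 mM EGTA wells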
Calb FLC – C. albicans growth modulation with fluconazole; 300,000 compounds, 0.57% hits; C. albicans CaCi-2 (fluconazole-resistant clinical isolate) + fluconazole, Alamar Blue growth, 48 h; growth inhibition, % (no concentration beside the values);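 active = growth inhibition above about 58% in most replicates, limit read from the data, passing the limit was not always enough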;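 also: all wells also contain fluconazole at 8 µg/ml as a sub-toxic cotreatment; 0% = median of DMSO wells and 100% = median of geldanamycin control wells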
Mdm2 MdmX conf – human Mdm2/MdmX binding inhibition, confirmed; 10,000 compounds, 55% hits; inhibition, % at 8 µM; shares compounds with Mdm2 MdmX PPI; luminescent assay; AID 489028; in the data active = inhibition above about 40%
FLuc counter – full-length luciferase inhibition in Mdm2/MdmX counter-screen | shares compounds with Mdm2 MdmX PPI | 6,200 compounds, 77% hits | AID 504607 | inhibition, % at 8 µM | SaOS-2 full-length luciferase counterscreen, luminescence;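 active = mean inhibition at 8 µM reaching about 37%, which flags the compound as non-specific, limit read from the data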;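 also: p53-null SaOS-2 cells with luciferase driven by a doxycycline-inducible promoter; compound on cells about two nights before reading with doxycycline added after day one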
Active calls of the source: *; ? = inconclusive; nt = no result given.

SMILES	Mdm2 MdmX PPI	Beta cell apopt	CSC inhib	MPTP block	Calb FLC	Mdm2 MdmX conf	FLuc counter
Cc1cccc(NC(=O)CSCC(=O)Nc2ccc(S(=O)(=O)N3CCCC3)cc2)c1	-11	4	-6	0	-1	nt	nt
O=C(c1ccc(-c2ccccc2)cc1)N1CCN(c2nc3ccccc3o2)CC1	nt	nt	nt	4	nt	nt	nt
CC(OC(=O)/C=C/c1ccc2ccccc2n1)C(=O)N(C)c1ccccc1 (configuration not stated)	65*	2	nt	-1	nt	35	56*
Cc1nn(Cc2c(F)c(F)c(F)c(F)c2F)c(C)c1NC(=O)c1ccc(COc2ccc(Cl)cc2Cl)o1	47	21	37	7	-10	nt	nt
COc1cccc(-c2nnc3sc(C4CCCCC4)nn23)c1	85*	-12	13	13	5	78*	25
Cn1c(SCC(=O)Nc2cc(Cl)cc(Cl)c2)nnc1-c1ccc2nonc2c1	71*	-8	-2	6	-1	14	nt
COc1ccc(C)cc1NC(=O)CSc1ccc(-c2ccccn2)nn1	54*	2	57	0	nt	55*	52*
CCOC(=O)c1sc(NC(=O)CN2CCCC2)c(C(=O)OCC)c1C	-2	-2	-3	0	17	nt	nt
O=C(NCC1CCCO1)C(=Cc1cccc([N+](=O)[O-])c1)C(=O)NCC1CCCO1 (configuration not stated)	65*	-23	7	0	-17	35	45*
CCCCC(=O)NC1(C(F)(F)F)NC(=O)N(C)C1=O (configuration not stated)	5	-6	-7	2	6	nt	nt
Clc1nnc(N/N=C/c2ccccc2)c2ccccc12	-120	6	1	0	19	nt	nt
CC[N+]1=C(C)C(C)(C)c2cc(C)ccc21	81*	101*	?	3	-2	62*	28
O=C(N/N=C/c1ccc2c(c1)OCO2)c1ccc(COc2cccc3cccnc23)cc1	-22	3	46	1	-2	nt	nt
Oc1ccc(-c2nc3c4c(ncn3n2)-c2ccccc2CC42CCCC2)cc1	78*	-5	-6	18	3	6	nt
COc1ccc(C23CC4CC(CC(C4)C2)C3)cc1C(=O)NCCN(C)C	62*	20	4	38	11	23	nt
NC(=O)Cn1c(S(=O)(=O)Cc2ccccc2)nc2ccccc21	-14	-10	-9	-2	2	nt	nt
CN(C)C(=O)CCc1ccc2c3c([nH]c2c1)[C@]1(CCC2CCCC2)[C@@H](C(=O)N2CCOCC2)C[C@H](CC(=O)NCCN2CCOCC2)C(=O)N1CC3	-6	nt	nt	-1	nt	nt	nt
CCOC(=O)C1CCCN(C(=O)c2ccc3nc(-c4cccc(OC)c4)oc3c2)C1 (configuration not stated)	53*	3	51	2	-3	79*	113*
COc1cccc(NC(=O)CSc2nnc(-c3cc(C)n(-c4ccccc4)c3C)o2)c1	82*	0	65	2	9	83*	59*
O=C(CCl)N1CCN(S(=O)(=O)c2ccc3c(c2)CCC3)CC1	64*	-6	nt	-1	nt	7	nt
COc1ccc2[nH]c3c(N4CCC(O)(c5cccc(C(F)(F)F)c5)CC4)ncnc3c2c1	75*	39	6	0	10	67*	32
CCCCn1c(SCC(=O)NC2CC2)nc2cc(C(=O)OC)ccc2c1=O	nt	nt	nt	0	nt	nt	nt
CCCCN(CC)CCCNC(=O)c1cc2c(=O)n(C)c3ccccc3c2n1C	69*	9	3	-2	-1	23	nt
Cc1ccc(-c2csc3ncnc(NCCN4CCOCC4)c23)cc1	54*	-3	0	-1	-14	32	nt
COC(=O)c1cn[nH]c1NC(=S)Nc1ccccc1C	-8	nt	nt	0	7	nt	nt
SMILES	Mdm2 MdmX PPI	Beta cell apopt	CSC inhib	MPTP block	Calb FLC	Mdm2 MdmX conf	FLuc counter
O=C1C=C(N2CCOCC2)c2cccc3cccc1c23	nt	nt	nt	1	nt	nt	nt
CCn1c2ccccc2c2cc(NC(=O)COc3ccc(OC)cc3)ccc21	6	4	-2	0	3	nt	nt
Cc1ccc(C(=O)Nc2nnc(-c3ccncc3)o2)cc1	19	-4	2	0	21	nt	nt
Cc1ccc(/C=C2/Sc3ccc(C(=O)NCc4ccccn4)cc3NC2=O)cc1	70*	1	-9	-3	-2	32	nt
CN1C(=O)/C(=C/c2ccc(OCc3cccc(F)c3)cc2)NC1=S	36	14	-5	0	1	nt	nt
Cc1ccc(-n2[nH]c(=O)c(-c3ccccn3)c2C)cc1	79*	5	-13	2	?	81*	54*
CN(C)c1ccc(NC(=S)Nc2ccc3c(c2)c(=O)n(C)n3-c2ccc(C(C)(C)C)cc2)cc1	nt	nt	nt	0	nt	nt	nt
Cc1ccc(C(O)(c2ccccc2)c2ccccc2C(C)N(C)C)c(C)c1 (configuration not stated)	62*	-13	21	3	37	25	nt
Cc1nn(C)c(C)c1S(=O)(=O)N1CCC(CO)(CC2CCCCO2)CC1 (configuration not stated)	-32	-1	7	0	-4	nt	nt
CC(=O)Nc1ccc(Nc2nc(C)c([N+](=O)[O-])c(Nc3ccccc3)n2)cc1	58*	17	15	4	-11	35	nt
Nc1nc(N)c2c(ccc3nccc32)[nH]1	51*	11	43	-2	24	38	nt
COc1ccc(OC)c(Nc2nc3ccc(C)cc3n3cnnc23)c1	47	14	12	1	-7	nt	nt

Bioassay records: PubChem BioAssay, several laboratories
